D2 ag-1: HTS Assay for Allosteric Agonists of the Human D2 Dopamine Receptor: Primary Screen for Agonists; activation, % at 2 µM; HEK293 T-REx D2 cells, calcium flux agonist mode; D(2) dopamine receptor (Homo sapiens), P14416; 340,000 tested, 0.53% active;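 active means activation over 3 SD above normal in the single-dose calcium agonist read, cut at about 30% in these data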
Target sequence (P14416 whole entry, looked up): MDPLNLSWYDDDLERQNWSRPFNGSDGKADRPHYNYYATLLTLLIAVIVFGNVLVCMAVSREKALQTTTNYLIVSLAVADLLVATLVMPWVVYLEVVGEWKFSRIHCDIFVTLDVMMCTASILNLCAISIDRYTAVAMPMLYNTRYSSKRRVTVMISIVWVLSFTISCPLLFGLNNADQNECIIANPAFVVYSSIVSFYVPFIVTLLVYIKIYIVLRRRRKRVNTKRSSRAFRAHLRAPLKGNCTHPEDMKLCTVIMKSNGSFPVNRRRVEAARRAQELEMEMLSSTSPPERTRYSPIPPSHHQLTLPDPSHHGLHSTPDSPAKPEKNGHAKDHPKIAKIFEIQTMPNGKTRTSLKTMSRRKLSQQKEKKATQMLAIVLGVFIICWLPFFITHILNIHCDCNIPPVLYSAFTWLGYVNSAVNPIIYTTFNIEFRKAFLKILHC
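In this primary screen, compounds producing a positive calcium signal within 180 s of addition to tetracycline-induced, force-coupled HEK293 Trex D2 cells are flagged; cells are dye-loaded with a no-wash calcium kit beforehand.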
D2 PAM-1: Beta-Arrestin HTS for Positive Allosteric Modulators of the Human D2 Dopamine Receptor: Potentiators; potentiation, % (no concentration beside the values); 360,000 tested, 0.23% active; D(2) dopamine receptor (Homo sapiens), P14416; DiscoveRx D2 beta-arrestin cells, luminescence, 90 min; 100% = 57 uM dopamine signal; AID 624464, 2012; in the data active means potentiation above about 50%; inconclusive means mostly about 30% to 49%
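PathHunter D2 cells, attached overnight at 37 deg C, received compound in DMSO plus dopamine at EC20 (50 nM final) for 90 min at 37 deg C. Beta-arrestin recruitment was read as luminescence after 1 h with detection reagent at ambient temperature.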
D2 ag-2: Beta-Arrestin HTS for Positive Allosteric Modulators of the Human D2 Dopamine Receptor: Agonists; D(2) dopamine receptor (Homo sapiens), P14416; DiscoveRx PathHunter D2 beta-arrestin, luminescence, 90 min; 100% = 57 uM dopamine signal; activation, % (concentration not given with the values); 360,000 tested, 0.084% active; AID 624465, 2012; in the data active means activation above about 40%; inconclusive means between about 15% and that limit
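DiscoveRx PathHunter D2 beta-arrestin cells (2,100/well) attached overnight, then compound-stimulated 90 min at 37 C in HBSS/10 mM HEPES/0.1% Tween-20 buffer; beta-galactosidase complementation read by luminescence after 1 h at ambient temperature. Dopamine 57 uM final (EC100) as control.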
D2 antag: HTS Assay for Allosteric Antagonists of the Human D2 Dopamine Receptor: Primary Screen for Antagonists; D(2) dopamine receptor (Homo sapiens), P14416; HEK293 TREx D2 cells, calcium flux, dopamine EC80; inhibition, % at 10 µM; 340,000 tested, 2% active; AID 485344, 2010; in the data active means inhibition above about 30%; inactive means below that, where a call was filed
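Tetracycline-induced HEK293 TREx cells expressing D2 receptor forced-coupled to calcium signalling, loaded with no-wash calcium dye. Compounds added and calcium flux read 180 s, then dopamine added at EC80 and read a further 180 s.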
Anesthetic bind: qHTS Assay for Identification of Novel General Anesthetics. Ferritin light chain (Equus caballus), P02791. apoferritin/1-aminoanthracene competitive binding, fluorescence. Potency, µM (doses to about 77.5 µM), actives largely listed as inhibitors. 350,000 tested, 0.074% active. AID 485281, 2010; active means well fitted inhibition curve with a large enough effect; inconclusive means small, poorly fitted or top-dose-only effect; inactive means no such curve, though single readings can be large or run the other way; further: nearly all actives have a fitted effect of over 20% in size
Target sequence (P02791 2-175 limits assumed): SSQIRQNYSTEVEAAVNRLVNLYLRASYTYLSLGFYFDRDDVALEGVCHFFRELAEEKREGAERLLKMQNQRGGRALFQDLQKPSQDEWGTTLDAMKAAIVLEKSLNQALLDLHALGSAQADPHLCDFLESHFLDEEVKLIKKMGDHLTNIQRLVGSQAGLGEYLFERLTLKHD
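Horse-spleen apoferritin (10 uM) was mixed with 50% saturated 1-aminoanthracene in PBS, exposed to compounds for 10 min at room temperature, and read for fluorescence (ex 380 nm, em 535 nm). Competitive displacement was fitted with a four-parameter Hill equation.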
D2 PAM-2: HTS Assay for Positive Allosteric Modulators of the Human D2 Dopamine Receptor: Primary Screen for Potentiators | D(2) dopamine receptor (Homo sapiens), P14416 | HEK293 T-REx D2, calcium flux, EC20 dopamine potentiation | potentiation, % at 10 µM | 340,000 tested, 0.34% active | AID 485347, 2010;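 active means potentiation over 3 SD above the plate norm, cut at about 30% in these data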
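Potentiation of an EC20 dopamine calcium response measured kinetically over 180 s, after a preceding 180 s compound-only read flagging agonists. Cells: inducible Hek293 Trex D2 line, 4000/well, cultured overnight at 30 C before dye loading.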
Of the large screens only hits and unclear results are named; the others gave an inactive call. An excerpt weighted towards active compounds, which were near 2.5% of everything screened.

CC1CCN(c2nc3c(=O)[nH]c(N)nc3n2[C@@H]2O[C@H](CO)[C@@H](O)[C@H]2O)CC1	none
Fc1cccc(CN2CCC(Cc3ccccc3)CC2)c1	D2 antag 55.7
COC(=O)CCC(=O)OC1(C)C(=O)C2=CN(CCCCO)C(c3ccc(OC)cc3)=CC2=C(Br)C1=O (stereo unspecified)	none (no result: D2 PAM-1, D2 ag-2)
CCOC(=O)N1CCC(N2C(=O)c3ccc(C(=O)NCCC(C)C)cc3C2=O)CC1	none
COc1ccc(CCNC(=O)CS(=O)(=O)c2cn(CC(=O)N3CCCC3)c3ccccc23)cc1OC	none (no result: D2 ag-1, D2 antag, D2 PAM-2)
CC(C)CC(=O)Nc1ccc(C(=O)CN2C(=O)NC3(CCOc4ccccc43)C2=O)cc1 (stereo unspecified)	D2 PAM-2 33 (no result: Anesthetic bind)
COc1ccccc1C(=O)NNC(=O)c1ccc2ccccc2c1	D2 PAM-1 66.9, Anesthetic bind inconclusive
Nc1ccn(C2CCCO2)c(=O)n1 (stereo unspecified)	none (no result: D2 ag-1, D2 antag, Anesthetic bind, D2 PAM-2)
CC(=O)N1CCN(c2ccc(S(=O)(=O)N3CCCCC3)cn2)CC1	D2 antag 38
COc1ccc(CNc2nc(NCc3ccc(OC)cc3)c3[nH]cnc3n2)cc1	D2 antag 41.6
O=C(c1ccc(S(=O)(=O)Nc2ccccc2F)cc1)N1CCCC1	D2 antag 51 (no result: Anesthetic bind)
N#CC1=C(SCC(=O)Nc2ccccc2)NC(=O)CC1c1ccc(O)cc1 (stereo unspecified)	none
Cc1ccc(C)c(Cn2ncc3ccccc32)c1	D2 PAM-2 41
COc1ccc(NC(=O)N(C)C[C@H]2Oc3ccc(NC(=O)C4CC4)cc3CC(=O)N([C@@H](C)CO)C[C@@H]2C)cc1	none (no result: D2 ag-1, D2 antag, Anesthetic bind, D2 PAM-2)
CCN1C[C@@H]2[C@@H]3C(=O)N(Cc4ccccc4)C(=O)[C@@H]3[C@](CC)(C1=O)N2C(=O)c1ccccc1	none (no result: D2 ag-1, D2 antag, Anesthetic bind, D2 PAM-2)
Cc1ccc(S(=O)(=O)CC(=O)c2ccc([N+](=O)[O-])cc2)cc1	none
CC(=O)Nc1cc[n+](C(C)C(=O)c2ccccc2)cc1 (stereo unspecified)	none
COc1ccc(-c2cc(=O)oc3cc(OCC(=O)NCCCn4ccnc4)ccc23)cc1	none
O=C(c1ccc(CN2CCc3ccccc3C2)cc1)N1CCCCC1	D2 antag 35
COc1cccc(C2CC(c3ccc(Cl)cc3Cl)n3nc(N)nc3N2)c1 (stereo unspecified)	none
O=C(CSC1=NS(=O)(=O)c2cc(F)ccc2N1)NCCc1ccccc1	D2 ag-1 36 (no result: Anesthetic bind)
CCCc1cc(=O)[nH]c2nnc(SCC(=O)Nc3ccc(NC(C)=O)cc3)n12	none (no result: Anesthetic bind)
O=C(NCCS(=O)(=O)NCCCc1ccccc1)c1ccccc1	none (no result: Anesthetic bind)
COc1cc(C(C)=O)ccc1OCC(O)CN1CCN(c2cc(C)cc(C)c2)CC1 (stereo unspecified)	D2 antag 58
CSc1ccc(CCNS(=O)(=O)c2cc(-c3cc(C)no3)ccc2C)cc1	none (no result: D2 PAM-1, D2 ag-2, D2 antag)
CCCCCCOc1ccc(N2C(=O)CC(SCCN)C2=O)cc1 (stereo unspecified)	Anesthetic bind inconclusive
Cc1cc(=O)oc2c(C)c(OC(C)C(=O)NCCCN3CCCC3=O)ccc12 (stereo unspecified)	none
C/C=C(/C)C(=O)Nc1cccc(C2=NOC3(C2)C[C@@H](C(N)=O)N(C(=O)CC)C3)c1 (stereo partly specified)	D2 antag 43
CSc1ccccc1NC(=O)c1ccc(CN2CCOCC2)cc1	none
O=C(N/N=C/c1cccs1)c1c[nH]c2ccccc12	D2 antag 32.7
COc1ccc(C(C(=O)NC2CCCC2)N(CCC(C)C)C(=O)CCC(=O)Nc2cc(C)on2)cc1 (stereo unspecified)	D2 antag 34.8
COc1ccc(CN2CCC(CO)(Cc3ccccc3C(F)(F)F)CC2)c(F)c1	D2 antag 43.2
CCCCn1c(=O)[nH]c2nc3cc(N)ccc3nc2c1=O	D2 ag-1 61.2
COc1ccccc1NC(=O)c1c([N+](=O)[O-])c(C(C)(C)C)nn1C	none
Cc1ccc(NC(=O)c2nc[nH]c2C(=O)N2CCc3ccccc3C2)cc1	D2 antag 63.4 (no result: Anesthetic bind)
Cc1ccc(C(=O)Nc2oc(-c3ccccc3)cc2C#N)cc1	D2 antag 30.5
Cc1c(-n2cc(C(=O)c3cc(F)ccc3O)cc(C#N)c2=O)c(=O)n(-c2ccccc2)n1C	none (no result: D2 PAM-2)
CN(CCCNC(=O)c1cc2c(=O)[nH]c3ccccc3c2n1C)Cc1ccccc1	none
COc1ccccc1CNS(=O)(=O)c1ccc2c(c1)CC(C)N2C(=O)C1CC1 (stereo unspecified)	none
N=C1/C(=C\c2coc3ccccc3c2=O)C(=O)N=C2SC=CN12	D2 ag-1 116.6
Cc1cc2nc(N)sc2cc1C	D2 antag 34.2, Anesthetic bind inconclusive
CCN1CCCC1CNC(=O)c1cc2c(OC)cccc2[nH]1 (stereo unspecified)	none (no result: D2 ag-1, D2 antag, D2 PAM-2)
OCC1(CCOc2ccccc2)CCN(Cc2ccc3cccc(F)c3n2)CC1	none
Cc1cc(C)cc(NC(=O)CSc2ccc(-c3ccccn3)nn2)c1	none
O=c1[nH]c2ccccc2cc1CN(CC1CCCO1)S(=O)(=O)c1ccccc1 (stereo unspecified)	D2 antag 35
C=C(C)C(=O)Nc1cccc(C2=NOC3(C2)C[C@@H](C(N)=O)N(C(=O)c2cc([N+](=O)[O-])cc([N+](=O)[O-])c2)C3)c1 (stereo partly specified)	D2 PAM-1 84
OC(c1cccc(Cl)c1)c1nccc2ccccc12 (stereo unspecified)	Anesthetic bind inconclusive
Cn1c(=O)oc2cc(S(=O)(=O)N3CCC(C(=O)N4CC=C(c5ccccc5)CC4)CC3)ccc21	D2 antag 40.6
CCC(C)Sc1nc2c(c(=O)n1C)SC(C)C2 (stereo unspecified)	D2 PAM-2 52
O=C(CSc1ccc(Cl)cc1)c1ccco1	Anesthetic bind inconclusive
COCCN1C(=O)c2ccc(C(=O)O)cc2C1=O	D2 PAM-2 38.8
CCOc1ccc(N2C(=O)CC(Sc3nc(O)c(CC)c(=O)[nH]3)C2=O)cc1 (stereo unspecified)	none (no result: D2 ag-1, D2 antag, Anesthetic bind, D2 PAM-2)
CCc1noc(C)c1C(=O)NCCc1ccc(F)cc1	none (no result: Anesthetic bind)
CC(=O)C1=C(O)C(=O)N(CCC(=O)O)C1c1ccccc1[N+](=O)[O-] (stereo unspecified)	none
Fc1ccc(N2CCN(Cc3cnc(Cl)s3)CC2)cc1	D2 ag-1 38.9
CCOc1ccc(OCCn2nnc3ccccc3c2=O)cc1	D2 PAM-2 52
CN(C)S(=O)(=O)N1CCN(S(=O)(=O)N2CCOCC2)CC1	none
